Sampled rows, rich in hits. Any-hit rate of the full collection: about 6.9%.
Cy5 interf NS3h: counter-screen for HCV NS3 helicase inhibitors: fluorescence interference; Cy5-dT15 DNA with NS3h; actives lie on both sides; signal over control mean, under 1 quenches; AID 720488; 16,000 tested, 6% active; fluorescence interference ratio at 100 µM;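 active = compound fluorescence over control fluorescence at most 0.8, a quencher, or at least a set upper limit, an enhancer; inactive = ratio between 0.8 and the set upper limit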
NS3h inh CB: blocks HCV NS3 helicase binding to DNA; NS3h Cy5-dT15 DNA binding, fluorescence polarization; inhibition, % at 100 µM; 16,000 tested, 1.6% active;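 active = inhibition above the average over every tested compound plus 3 SD, cut at about 40% in these data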
Hits are given with their value; . = inactive.

SMILES | Cy5 interf NS3h | NS3h inh CB
O=C1OC(c2ccccc2)=C/C1=C/c1ccc(-c2ccc([N+](=O)[O-])cc2)o1 | 0.8 | .
Cc1cccc(C(=O)Oc2ccc(/C=C3/SC(=S)N(c4ccccc4)C3=O)cc2)c1 | . | .
COC(=O)c1ccc(C(=O)OC)c(NC(=O)c2c(Cl)cccc2Cl)c1 | . | .
CCC(CO)Nc1cc(N2CCOCC2)ccc1[N+](=O)[O-] (stereo not given) | 0.727 | .
Cc1ccc(NC(=O)CSc2ccc(Cl)cc2Cl)cc1 | . | .
C/C(CC1CC2=C(CC1(C)C)C(C)(C)CCC2)=N/O (stereo not given) | . | .
O=C1NC(=S)N(c2ccc(F)cc2)C(=O)C1=Cc1ccc([N+](=O)[O-])s1 | . | 43.3
CS(=O)(=O)N1CCN(Cc2ccccc2Cl)CC1 | 0.606 | .
Cc1cc(-c2ccccc2)nc2cc(C(=O)Nc3ccc(Cl)cc3)nn12 | . | .
O=C1N=c2ccccc2=C1c1sc(=S)n(-c2ccc(F)cc2)c1O | . | .
COc1cc(C(=O)N2CCN(c3cccc(Cl)c3)CC2)c([N+](=O)[O-])cc1OC | 0.673 | .
Cc1ccc(NC(=O)c2cc(I)ccc2Cl)cc1 | . | .
COc1ccc(S(=O)(=O)N2CCN(C(=O)c3cccc(F)c3)CC2)cc1 | . | .
COc1ccc(N2C(=O)CC(Cc3ccccc3OC)C2=O)cc1 (stereo not given) | . | .
COc1ccc(-c2nnc(NC(=O)c3ccccc3F)s2)cc1 | . | .
O=C(COc1ccccc1)Nc1ccc(Cc2ccncc2)cc1 | 0.71 | .
Cc1[nH]nc2c1C(c1cc(Br)cs1)C(C#N)=C(N)O2 (stereo not given) | 1.24 | .
CS(=O)(=O)N1CCN(Cc2ccncc2)CC1 | 0.681 | .
COc1ccc(CCNC(=O)CN(c2cccc([N+](=O)[O-])c2)S(=O)(=O)c2ccccc2)cc1OC | . | .
COc1ccc(/C=C/C(=O)N(C(C)C)C(C)C)cc1Br | . | .
Cc1ccc(S(=O)(=O)N2CCN(Cc3ccccc3[N+](=O)[O-])CC2)cc1 | . | .
COc1ccc(/C=C/C(=O)N2CCOCC2)cc1OC | 0.626 | .
COc1ccc(NC(=O)COc2cccc3ccccc23)cc1 | 0.77 | .
O=C1C2C3C=CC(C3)C2C(=O)N1c1ccc([N+](=O)[O-])cc1Br (stereo not given) | . | .
CCOC(=O)c1c(NC(=O)c2cncc(Br)c2)sc(C)c1C | . | .
SMILES | Cy5 interf NS3h | NS3h inh CB
COc1ccc(NC(=O)CN(CCc2ccccc2)S(=O)(=O)c2ccc(OC)cc2)cc1 | . | .
O=C1C(Cl)=CC(=NS(=O)(=O)c2ccc(Cl)cc2)c2ccccc21 | . | .
O=C(COc1ccccc1)Nc1ccncc1 | . | .
CN1C(=O)C(=O)c2cc(Br)ccc21 | 0.736 | .
O=C(NC(CO)C(O)c1ccc([N+](=O)[O-])cc1)c1ccc2ccccc2n1 (stereo not given) | 0.622 | .
Cc1ccccc1CN1CCN(S(C)(=O)=O)CC1 | . | .
COc1cc(/C=N/n2nnnc2N)ccc1OCc1ccc(F)cc1 | 0.77 | .
CCOc1cc(OCC)cc(C(=O)Nc2cccc(C(F)(F)F)c2)c1 | 0.5 | .
COC(=O)c1cnn2c(C(F)(F)F)cc(-c3ccccc3)nc12 | . | .
CS(=O)(=O)N1CCN(CCCc2ccccc2)CC1 | . | .
COc1ccccc1N1C(=O)/C(=C/c2cccc(O)c2)SC1=S | . | .
CCOC(=O)c1c(NC(=O)/C=C\C(=O)O)sc(C(=O)Nc2ccccc2)c1C | . | .
Cc1ccc(C2=C/C(=C/c3ccc(-c4ccc([N+](=O)[O-])cc4)o3)C(=O)O2)cc1 | . | .
COc1ccccc1CN1CCN(S(C)(=O)=O)CC1 | 0.77 | .
Cc1ccc(N2C(=O)C(Cl)=C(N3CCN(C)CC3)C2=O)cc1 | . | .
Cc1c(NC(=O)c2cccc(I)c2)cccc1-c1nc2ccccc2o1 | . | .
CSc1ccccc1NC(=O)c1nn2c(c1Br)NC(c1ccccc1)CC2C(F)(F)F (stereo not given) | . | .
O=C1C=CC(=O)N1c1ccc(SC(F)F)cc1 | . | .
O=C(Nc1ccc(S(=O)(=O)NC(=O)C2CCCCC2)cc1)c1cccc(Br)c1 | 0.587 | .
O=C(O)CCCC(=O)Nc1ccccc1 | . | .
CCOC(=O)c1cnn2c(C(F)(F)F)cc(-c3ccco3)nc12 | . | .
Cc1ccc(S(=O)(=O)Nc2ccccc2-c2nc3ccccc3c(=O)[nH]2)cc1 | . | .
CCc1ccccc1NC(=O)C(CC)c1ccccc1 (stereo not given) | . | .
COc1ccccc1C(=O)O/N=C1\CCCc2c1ccc(OC)c2[N+](=O)[O-] | 0.741 | .
O=C(CSc1nc2ccccc2o1)c1ccc(-c2ccccc2)cc1 | 0.628 | .
Cc1ccc(OCC(N)=O)c(Br)c1 | . | .
C=CCOc1c(I)cc(/C=C2/C(=O)NC(=O)N(c3ccc(OC)cc3)C2=O)cc1OC | . | .
CC(=O)NC(C(Cl)(Cl)Cl)S(=O)(=O)c1ccccc1 (stereo not given) | . | .
